The record followed here is PubChem BioAssay (EPA / NIEHS).

The source made the active and inactive calls. The calls were made as follows: active = hit-call score of the fitted dose curve at least 0.9, where 1 is the maximum; inactive = score below 0.9.

The nature of the experiment: CEETOX_H295R_OHPROG: CeeTox H295R High-throughput Steroidogenesis Assay for OH-Progesterone (OHPROG) (AID 2283435). As to conditions: actives raise or lower the signal. As for the experimental part: CEETOX_H295R is a cell-based, multiplexed-readout assay that uses H295R, a human adrenal gland cell line, with measurements taken at 48 hours after chemical dosing in a 96-well plate.CEETOX_H295R_OHPROG is one of 23 assay component(s) measured or calculated from the CEETOX_H295R assay. It is designed to make measurements of hormone induction, a form of inducible reporter, as detected with absorbance signals by HPLC-MS-MS technology.Data from the assay component CEETOX_H295R_OHPROG was analyzed into 1 assay endpoint. This assay endpoint, CEETOX_H295R_OHPROG, was analyzed with bidirectional fitting relative to DMSO as the negative control and baseline of activity. Using a type of inducible reporter, gain or loss-of-signal activity using HPLC-MS-MS was used to understand synthesis of 17alpha-hydroxyprogesterone in H295R cell line at 48hr of chemical exposure. To generalize the intended target to other relatable targets, this assay endpoint is annotated to the steroid hormone intended target family, where the subfamily is progestagens.
Cell culture and media preparation procedures were conducted in accordance with OECD Test No. 456 guidelines, with minor modifications. H295R cells (ATCC CRL-2128) were expanded for 5 passages and frozen in batches in liquid nitrogen. Prior to the steroidogenesis assay, H295R cells were thawed and passed at least 4 times. The maximum passage was 10. Cells were maintained in a 1:1 mixture of DMEM/F12 supplemented with 5ml/L ITS+ Premix (BD Bioscience) and 12.5 ml/L Nu-Serum (BD Bioscience). After seeding cells into 96-well plates at 50-60% confluency, cells were allowed to adhere overnight. Prior to chemical testing, culture medium was replaced with 175 uL medium containing 10 uM forskolin to stimulate steroidogenesis for 48 hours. Following prestimulation, forskolin medium was replaced with medium containing test chemical solubilized in DMSO (ensuring a final concentration of 0.1% DMSO). Test chemicals were incubated for 48 hours, then the medium was removed and split into 2 vials containing approximately 75uL each, and stored at -80 C prior to hormone analysis. For steroid quantification, media samples were shipped to OpAns, LLC (Durham, NC) on dry ice, and samples were thawed to room temperature prior to liquid-liquid extraction. Steroid hormones were extracted from media samples using methyl tertbutyl ether (MTBE). An extra derivatization with dansyl chloride was included for estrogen (estrone and estradiol) detection only. Steroid hormones were separated by HPLC, eluted using a reverse phase C18 gradient with electrospray positive ionization, followed by quantification by tandem mass spectrometry (MS/MS). Data were acquired on a MassHunter Workstation Acquisition version B03.01 (Agilent Technologies, Inc.) and processed using MassHunter Quantitative Analysis for QQQ. Accuracy was determined for each hormone analyte from 3 standards to determine upper and lower limits of quantification (ULOQ and LLOQ, respectively) using a 7-point standard curve. Precision and accuracy of the extraction and quantification methods were calculated as the percent relative standard deviation (%RSD) of the spiked standards and percent spiked standard recovered, respectively. […] Test medium was removed following chemical exposure, and cell viability was evaluated in the same wells by MTT. MTT procedures were as follows: after removal of test medium, 500 uL of 0.5 mg/ml of 3-[4,5-dimethylthiazol-2-y]2,5-diphenyltetrazoliumbromide solution was added to the cells. Following a 4-hour incubation at 37 C and 5% CO2 to allow formazan-crystal formation, the MTT solution was removed and blue formazan salt crystals were solubilized using 500uL anhydrous isopropanol with shaking for 20 minutes. Absorbance was read at 570 and 650nm using a Packard Fusion microplate reader. Background correction of absorbance units was used to determine percent change relative to controls. […]
In the case of `C=C1CC[C@H](O)C/C1=C/C=C1\CCC[C@]2(C)[C@@H]([C@H](C)/C=C/[C@H](C)C(C)C)CC[C@@H]12`, the AC50 is 12.3 µM (active).
Regarding `CC(C)Nc1nc(N)nc(Cl)n1`, the call was inactive.
`BrCc1cccc(Oc2ccccc2)c1`: the AC50 was 36.5 µM (active).
On the same count and under the same terms, the figure for `COc1ccc(N=Nc2cc(C)c(N=Nc3ccc(S(=O)(=O)O)cc3)cc2OC)cc1` is 34.6 µM (active).
With `CCc1cc(C(C)(C)C)c(O)c(C(C)(C)C)c1`, the compound was called inactive.
For `CCOC(=O)[C@@H](C)Oc1ccc(Oc2nc3ccc(Cl)cc3o2)cc1`, the concentration at half-maximal activity (AC50) is 10.1 µM (active).
With `CC1(C)C(=O)N(Cl)C(=O)N1Br`, the compound was called inactive.
For `COCCc1ccc(OCC(O)CNC(C)C)cc1` (configuration not stated), the AC50 was 50 µM (active).
On the same count and under the same terms, the figure for `OCc1cccc(Oc2ccccc2)c1` is 50 µM (active).
As to `CCC(C)c1cc([N+](=O)[O-])cc([N+](=O)[O-])c1OC(=O)OC(C)C` (configuration not stated), the compound was called inactive.
Regarding `CC(C)(C)CC(C)(C)c1ccc(OCCOCC[N+](C)(C)Cc2ccccc2)cc1`, the outcome was inactive.
Take `CC=Cc1ccc(OCC)c(O)c1`: the AC50 is 11 µM (active).
On to `CCCCCCCCN1CCCC1=O`, for which the compound was classed as inactive.
For `Nc1ccc(N)c2c1C(=O)c1ccccc1C2=O`, the AC50 is 1.51 µM (active).
Regarding `CC(CN=Cc1ccccc1O)N=Cc1ccccc1O` (configuration not stated), the AC50 is 1.97 µM (active).
Still for that read-out and setting: the figure for `COc1ccc(CCN2CCC(Nc3nc4ccccc4n3Cc3ccc(F)cc3)CC2)cc1` is 1.41 µM (active).
On the same count and under the same terms, the figure for `Cc1cc(=O)oc2cc(N(C)C)ccc12` is 50 µM (active).
